Assay outcomes (PubChem)
CYP2C9 act = human CYP2C9 activators, primary screen, biochemical, luminescence; Cytochrome P450 2C9 (Homo sapiens), P11712; activation factor at 5 µM; 96,000 compounds, 1.4% hits; recombinant CYP2C9, luciferin-H conversion; stronger effect = higher value; factor 1 = untreated enzyme, 0 = blocked;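 active = activation factor of 2 or more for CYP2C9 at a 5 µM dose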;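 also: 0 = sulfaphenazole-blocked wells and 1 = vehicle-only wells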
CYP2C19 inh = blockers of cytochrome P450 2C19 activity – biochemical, luminescence, ADME assay, primary screen. P33261. CYP2C19 Supersomes, luciferin-H EGE luminescence, 30 min. inhibition, % at 5 µM. 96,000 compounds, 21% hits. AID 778, 2007;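 active = CYP2C19 inhibition above a set limit at 5 µM in the primary screen, cut at about 50% in these data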;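 also: plate controls were negative control wells for no effect and 2.5 mM tranylcypromine positive control for full effect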
Target sequence (P33261 whole entry, looked up): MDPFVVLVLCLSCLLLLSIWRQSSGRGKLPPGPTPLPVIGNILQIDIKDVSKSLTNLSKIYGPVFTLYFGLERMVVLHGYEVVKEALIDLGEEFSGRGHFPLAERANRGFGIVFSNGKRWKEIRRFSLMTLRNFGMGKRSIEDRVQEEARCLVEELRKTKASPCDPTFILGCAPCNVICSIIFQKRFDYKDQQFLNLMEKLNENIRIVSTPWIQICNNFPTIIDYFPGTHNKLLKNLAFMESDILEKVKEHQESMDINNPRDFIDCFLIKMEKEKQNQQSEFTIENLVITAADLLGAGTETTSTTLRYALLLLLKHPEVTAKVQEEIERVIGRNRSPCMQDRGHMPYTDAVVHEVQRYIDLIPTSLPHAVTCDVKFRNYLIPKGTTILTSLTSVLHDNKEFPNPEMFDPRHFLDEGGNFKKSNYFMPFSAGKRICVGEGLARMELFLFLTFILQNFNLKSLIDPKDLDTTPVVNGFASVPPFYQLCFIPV
MRP1 act = H69AR viability gain despite doxorubicin, primary screen, MRP-1 activator project, H69AR cells, CellTiter-Glo. viability increase, % at 10 µM. 140,000 compounds, 0.61% hits. viability rescue. AID 799, 2007;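 active = viability gain under doxorubicin at or above a set limit, the compound median plus 3 SD, cut at about 4.7% in these data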;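 also: MRP-1 overexpressing cells given doxorubicin 25 µM after compound pretreatment; 18-22 h compound pretreatment then 72 h with doxorubicin before readout; 0% = doxorubicin-only wells and 100% = vehicle-treated cells without doxorubicin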
MRP reversal = reversal of MRP1-mediated doxorubicin resistance, primary screen, H69AR cells, doxorubicin co-treatment | differential viability (reversal), % at 10 µM | 85,000 compounds, 0.04% hits | H69AR cells + 2 uM doxorubicin, CellTiter-Glo, 72 h;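 active = viability drop by adding the cancer drug above about 55%, with treated viability meeting a 40% cutoff, limit read from the data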;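 also: viability without doxorubicin minus viability with 2 µM doxorubicin for each compound; larger differential means the compound sensitizes cells more to doxorubicin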
CYP2C19 activ = human CYP2C19 activators, primary screen, biochemical, luminescence. recombinant CYP2C19, luciferin-H EGE luminescence; stronger effect = higher value; 0 = fully inhibited enzyme, 1 = untreated enzyme. Cytochrome P450 2C19 (Homo sapiens), P33261. AID 1025, 2008. 96,000 tested, under 10 active. activation factor at 5 µM;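 active = activation factor of at least 2 at 5 µM in the primary screen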;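 also: 0 = wells with 2.5 mM tranylcypromine and 1 = vehicle-only wells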
CYP2C9 inhib = blockers of cytochrome P450 2C9 activity – biochemical, luminescence, ADME assay, primary screen; CYP2C9 Supersomes, luciferin-H conversion; P11712; AID 777, 2007; inhibition, % at 5 µM; 96,000 compounds, 20% hits;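 active = blocking of liver enzyme CYP2C9 beyond about 50% at 5 µM, limit read from the data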
Active calls of the source: *; / = no result given. In the library only some 21% were active in any assay of this set; here they are far more common.

SMILES	CYP2C9 act	CYP2C19 inh	MRP1 act	MRP reversal	CYP2C19 activ	CYP2C9 inhib
COc1ccc2[nH]c(=O)c(CN(CCc3cccc(C)c3)C(C)=O)cc2c1	0.4	86*	-1	/	0.1	63*
O=C(O)CC/C(=N\Nc1ccc(S(=O)(=O)N2CCCC2)cc1[N+](=O)[O-])c1cccs1	0	5	-1	/	0.9	99*
COc1ccc(-n2sc3c(c2=S)-c2cc(OC)ccc2NC3(C)C)cc1	0.2	49	-2	/	0.5	82*
CC(=O)c1ccc(NC(=S)N(C)C2CCN(C)CC2)cc1	/	/	-1	/	/	/
CS(=O)(=O)N(Cc1ccc(C(=O)NCCSCc2ccco2)cc1)c1ccccc1	0.2	55*	-1	9	0.4	85*
COc1cccc(-c2cc(C(=O)NN3CCOCC3)c3ccccc3n2)c1	/	/	-2	/	/	/
CCOc1ccc2nc(NS(=O)(=O)c3ccc4c(c3)n(C)c(=O)n4C)sc2c1	0	44	-1	1	0.6	98*
COc1ccc(NC(=O)c2cccc(F)c2)cc1Cl	1	49	-1	-8	0.5	2
O=C(CCc1ccccc1)Nc1cc(C(F)(F)F)ccc1Cl	3.9*	62*	-1	/	0.4	-291
CC(C)C(C)(C#N)NC(=O)CSc1ncnc2sc(-c3ccccc3)cc12 (configuration not stated)	0.2	96*	-4	/	0	83*
CC(C)Sc1nc2sc3c(c2c2nnc(SCC(=O)NCc4ccco4)n12)CCCC3	0.1	77*	-1	20	0.2	94*
Cc1cc(C)c(C#N)c(SCc2c(F)cccc2[N+](=O)[O-])n1	/	/	3	/	/	/
CCOC(=O)c1c(-c2ccc(C)o2)csc1NC(=O)CN1CCOCC1	0.3	54*	-1	10	0.5	72*
CCc1ccc(S(=O)(=O)NCCc2csc(-c3ccccc3)n2)s1	0.3	93*	-5	5	0.1	74*
CC1CCCCN1C(=O)Nc1cccc(Cl)c1 (configuration not stated)	0.8	70*	-1	4	0.3	17
CC1(C)Cc2c(C#N)c(N3CCCC3)nc(-c3ccco3)c2CO1	0.1	51*	-4	-31	0.5	91*
CCC(C)N(C(=O)COC(=O)Cc1n[nH]c(=O)c2ccccc12)C1CCS(=O)(=O)C1 (configuration not stated)	0.9	-3	2	10	1	7
Cc1ccc(S(=O)(=O)NCC(=O)OCC(=O)N(Cc2ccccc2)C(C)(C)C)cc1	/	/	-2	/	/	/
CCOC(=O)c1csc(NNC=O)n1	/	/	-2	/	/	/
Cc1ccc2nc(NC(=O)CCCc3nc4ccccc4s3)sc2c1	1	7	-1	-6	0.9	2
Cc1cc(C)c(C#N)c(SCc2nc3ccccc3[nH]2)n1	0.4	56*	-2	/	0.4	58*
O=C(O)/C=C/c1ccc2c(-c3ccccc3)onc2c1	/	/	-3	/	/	/
COC(=O)c1ccc(NC(=S)NCCc2ccccc2C)cc1	/	/	-3	/	/	/
Cc1nnc(SCc2c(Cl)cccc2Cl)s1	0.9	59*	-2	14	0.4	6
Cn1c(SCC(=O)NC(C)(C)C)nnc1-c1cnccn1	0.8	8	-2	20	0.9	18
CCn1c(=O)n(CC)c2cc(S(=O)(=O)Nc3cc(C)cc(C)c3C#N)ccc21	0.2	62*	-4	-2	0.4	80*
COc1ccc2c(c1)c1nc(SCC(C)C)n(CCO)c(=O)c1n2C	0.7	17	-2	5	0.8	33
O=C(NC1CCCCC1)C(c1cccs1)N(Cc1cccs1)C(=O)c1ccco1 (configuration not stated)	0.5	55*	-2	13	0.4	53*
